HIF-2a inh = HIF-2a inhibition; actives 0.72% (n = 360,000); inhibition, % at 18.8 µM; 786-0 RCC cells HIF-2a reporter, luciferase luminescence, overnight;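 active = inhibition of the luminescence signal of 40% or more relative to plate controls, in a single-dose primary screen at 18.75 µM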
TWEAK-Fn14 inh = TWEAK-Fn14 signaling inhibition | TWEAK-stimulated Fn14 reporter cells, luciferase luminescence, 8 h | inhibition, % at 10 µM | actives 2% (n = 360,000) | AID 1159606; in the data active = inhibition above about 50%
TRPM1 prom inh = MITF TRPM1 promoter inhibition in SK-MEL-5 cells; SK-MEL-5 TRPM1 promoter luciferase, 24 h; inhibition, % at 12.5 µM; actives 0.83% (n = 330,000); AID 488899;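 active = mean inhibition across replicates of 60% or more, whatever share of single replicates reaches that level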
Peg3 prom inh-1 = Peg3 promoter activity inhibition. HeLa PEG-Prom luciferase reporter, luminescence, overnight. inhibition, % at 20 µM. actives 1.7% (n = 360,000). AID 588405;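 active = inhibition of at least 50% at 20 µM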
TROY signal inh = inhibitors of TROY-dependent NF-kB signaling; actives 0.98% (n = 360,000); Q293 LMP1-TROYcd NF-kB luciferase reporter, 4 h; inhibition, % at 10 µM;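 active = compounds whose plate-normalised and pattern-corrected inhibition of the luciferase reporter signal at the single screening dose is 50% or more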
LMP1 NFkB inh = reduces LMP1-driven NF-kappaB luciferase signal; inhibition, % at 12.5 µM; LMP1-induced NF-kappaB luciferase reporter cells, luminescence; actives 0.69% (n = 350,000); in the data active = inhibition above about 41%
Peg3 prom inh-2 = Peg3 promoter inhibition confirmation; inhibition, % at 20 µM; actives 84% (n = 1,300); HeLa PEG-Prom luciferase reporter, luminescence, overnight; shares compounds with Peg3 prom inh-1; AID 602417;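 active = at 20 µM dose, 40% or more inhibition averaged across four replicates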
Mdm2-MdmX confirm = Mdm2/MdmX (human) interaction inhibition, confirmed | shares compounds with HIF-2a inh | SaOS-2 split-luciferase Mdm2/MdmX complementation, luminescence | actives 99% (n = 740) | inhibition, % at 8 µM;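 active = mean inhibition of the luminescence signal across two replicates at or above 26 percent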
Target sequence (O15151 whole entry, looked up): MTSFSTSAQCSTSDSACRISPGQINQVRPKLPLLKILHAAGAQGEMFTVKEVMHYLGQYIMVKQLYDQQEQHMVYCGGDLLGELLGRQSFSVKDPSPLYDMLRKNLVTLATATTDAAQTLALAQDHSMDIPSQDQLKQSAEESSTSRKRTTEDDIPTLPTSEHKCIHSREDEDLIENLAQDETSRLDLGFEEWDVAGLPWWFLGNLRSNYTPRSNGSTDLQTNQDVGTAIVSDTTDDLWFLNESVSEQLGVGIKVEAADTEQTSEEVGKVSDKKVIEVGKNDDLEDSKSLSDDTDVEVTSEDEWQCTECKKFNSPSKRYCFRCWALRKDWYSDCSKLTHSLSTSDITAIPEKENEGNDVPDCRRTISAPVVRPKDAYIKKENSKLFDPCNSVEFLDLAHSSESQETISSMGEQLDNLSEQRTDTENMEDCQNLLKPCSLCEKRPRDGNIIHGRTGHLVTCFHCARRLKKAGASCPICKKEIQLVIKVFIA
Target sequence (Q00987 whole entry, looked up): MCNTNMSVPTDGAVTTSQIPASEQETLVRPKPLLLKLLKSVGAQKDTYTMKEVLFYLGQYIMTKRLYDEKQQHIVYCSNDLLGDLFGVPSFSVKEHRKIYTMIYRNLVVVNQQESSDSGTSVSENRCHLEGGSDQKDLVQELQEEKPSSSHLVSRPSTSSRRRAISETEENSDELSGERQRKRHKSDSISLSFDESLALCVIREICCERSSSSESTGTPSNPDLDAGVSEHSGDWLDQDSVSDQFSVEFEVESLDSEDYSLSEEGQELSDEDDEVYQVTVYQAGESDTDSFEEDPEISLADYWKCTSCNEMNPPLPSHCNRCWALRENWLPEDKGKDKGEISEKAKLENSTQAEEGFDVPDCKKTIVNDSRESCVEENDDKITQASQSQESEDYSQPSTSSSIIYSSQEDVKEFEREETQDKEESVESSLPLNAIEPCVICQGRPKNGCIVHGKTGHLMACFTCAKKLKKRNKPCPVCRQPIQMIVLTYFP
HIF-2a conf = HIF-2a inhibition, single concentration confirmation | shares compounds with HIF-2a inh | 786-0 RCC cells, HIF-2a luciferase reporter luminescence, overnight | inhibition, % at 18.8 µM | actives 56% (n = 1,800);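 active = mean inhibition across four replicates of at least 40 percent at the single tested concentration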
HIF-1a counter = counter-screen for HIF-2a inhibitors: HIF-1a inhibition in MiaPaCa-2 cells | inhibition, % at 18.8 µM | shares compounds with HIF-2a inh | actives 72% (n = 1,800) | MiaPaCa-2 HIF-1a luciferase reporter, desferoxamine, overnight;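 active = mean inhibition of the reporter signal across four replicates at the single tested dose of 50% or more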
Each line names hits and unclear results; the compound was inactive in the other large screens (follow-up assays come after a bar, where shown). Compounds with a hit are over-represented: about 4% of the library has one in this group of screens.

CCSc1nc2c(c(=O)n1-c1ccc(F)cc1)SCC2	none
Cc1cccn2c(=O)c3cc(C(=O)NCc4ccco4)c(=N)n(CCc4ccccc4)c3nc12	none
CC1CCCN(S(=O)(=O)c2ccc(C(=O)Nc3nnc(C4CC4)o3)cc2)C1 (stereo not drawn)	none
Cc1ccc(NS(=O)(=O)c2cc3c4c(cccc4c2)C(=O)NC3=O)cc1C	HIF-2a inh 54.2, Peg3 prom inh-1 57.2 | Peg3 prom inh-2 60.2 | HIF-2a conf inactive | HIF-1a counter 102.0
C=CCNc1ncnc2c1cnn2-c1ccc(Cl)cc1	none (no result: TRPM1 prom inh)
CCOc1cc(N2CCOCC2)c(OCC)cc1NC(=O)c1cc(S(=O)(=O)N2CCOCC2)ccc1C	none
CCCCCCCc1ccc(-c2ccc(O)cc2)nc1	none
Fc1cccc2sc(Nc3nc4c(F)cccc4s3)nc12	none
CC(=O)Oc1ccc(Cl)cc1/C=C/c1ccc2ccccc2n1	none
CS(=O)(=O)Nc1cccc(NC(=O)C2Cc3c(-c4ccccc4)ccnc3O2)c1 (stereo not drawn)	HIF-2a inh 46.8, Peg3 prom inh-1 51.3 (no result: TRPM1 prom inh, LMP1 NFkB inh) | Peg3 prom inh-2 56.7 | HIF-2a conf inactive | HIF-1a counter 85.2
Cc1cc2c(c(/C=C/C(=O)c3ccccc3)c1)OC1(C=C2)Oc2ccccc2C(=O)N1C (stereo not drawn)	HIF-2a inh 79.8, TWEAK-Fn14 inh 69.0, Peg3 prom inh-1 80.0 | Peg3 prom inh-2 99.3 | HIF-2a conf 61.9 | HIF-1a counter 105.0
O=C(OCC(F)(F)F)c1cccc(COc2ccc3ccccc3c2)c1	HIF-2a inh 83.1, TRPM1 prom inh 91.2, Peg3 prom inh-1 72.9, LMP1 NFkB inh 78.7 | Peg3 prom inh-2 77.4 | HIF-2a conf 90.4 | HIF-1a counter inactive
CC(=O)Nc1ccc(S(=O)(=O)NCCC(=O)OCC(=O)NNC(=O)c2ccccc2)cc1	none
Cc1ccc(S(=O)(=O)NCCCNS(=O)(=O)c2ccc(C)cc2)cc1	none (no result: TRPM1 prom inh)
COc1ccc(OCc2cccc(C(=O)O)c2)cc1	HIF-2a inh 92.5, TWEAK-Fn14 inh 52.6, TRPM1 prom inh 96.7, Peg3 prom inh-1 96.2, LMP1 NFkB inh 85.7 | Peg3 prom inh-2 90.5 | Mdm2-MdmX confirm 93.0 | HIF-2a conf 97.0 | HIF-1a counter inactive
Fc1ccc(-c2nnc(NC3=NCCCCC3)o2)cc1	HIF-2a inh 67.3, TWEAK-Fn14 inh 99.4, TRPM1 prom inh 61.8, Peg3 prom inh-1 81.5, TROY signal inh 77.2, LMP1 NFkB inh 65.3 | Peg3 prom inh-2 56.8 | HIF-2a conf 75.4 | HIF-1a counter 66.2
CCc1cccc(N=c2c([N+](=O)[O-])nn(-c3ccc(Cl)cc3)n2O)c1	none
CC(C)(C)CC(=O)NC(=S)NCc1ccccc1	none
O=C(CCl)N1N=C(c2ccco2)CC1c1cccs1 (stereo not drawn)	HIF-2a inh 40.5, TRPM1 prom inh 74.5, Peg3 prom inh-1 90.0, LMP1 NFkB inh 66.0 | Peg3 prom inh-2 77.9 | HIF-2a conf inactive | HIF-1a counter 72.5
CCOc1cccc2cc(-c3csc(NC(=O)CCC(=O)NCCN4CCCCC4C)n3)c(=O)oc12 (stereo not drawn)	none
O=C(Nc1cccc(-c2ccc(N3CCCCC3)nn2)c1)C(F)(F)F	HIF-2a inh 73.5, TWEAK-Fn14 inh 97.1, TRPM1 prom inh 62.3, Peg3 prom inh-1 76.8, TROY signal inh 71.5, LMP1 NFkB inh 54.7 | Peg3 prom inh-2 75.1 | HIF-2a conf 88.3 | HIF-1a counter 73.1
Cc1ccc(-c2csc3ncnc(Cl)c23)cc1	none
COc1cc(/C=C/C(=O)N2CCC=CC2=O)cc(OC)c1OC	HIF-2a inh 94.3, TWEAK-Fn14 inh 91.6, TRPM1 prom inh 92.3, Peg3 prom inh-1 103.6 | Peg3 prom inh-2 93.6 | HIF-2a conf 82.6 | HIF-1a counter 103.5
O=[N+]([O-])c1cc(Cl)cc(/C=N\Nc2ccccn2)c1O	Peg3 prom inh-1 54.5 | Peg3 prom inh-2 54.7 | Mdm2-MdmX confirm 88.0
CSc1cccc(NC(=O)C(=O)NCc2ccccc2)c1	none
COc1cc(/C=C2\SC(=O)N(Cc3ccc(F)cc3)C2=O)cc([N+](=O)[O-])c1O	none
CCCC(=O)NC(c1ccccc1Cl)c1ccc2cccnc2c1O (stereo not drawn)	Peg3 prom inh-1 52.9, LMP1 NFkB inh 66.3 (no result: TRPM1 prom inh) | Peg3 prom inh-2 61.9 | Mdm2-MdmX confirm 91.5
COc1ccc(NC2=C(Cl)C(=O)N(CCc3ccccc3)C2=O)c(OC)c1	none
CNC[C@H](CC1CCCCC1)NC[C@H](Cc1ccccc1)NCCC12CC3CC(CC(C3)C1)C2	HIF-2a inh 95.9, Peg3 prom inh-1 98.7 | Peg3 prom inh-2 100.0 | Mdm2-MdmX confirm 102.7 | HIF-2a conf inactive | HIF-1a counter 104.2
COCCn1c(C)cc(C(=O)CSc2nnc(C)s2)c1C	HIF-2a inh 70.3, TWEAK-Fn14 inh 91.1, TRPM1 prom inh 66.7, Peg3 prom inh-1 94.7, LMP1 NFkB inh 74.1 | Peg3 prom inh-2 74.5 | HIF-2a conf 84.0 | HIF-1a counter inactive
Fc1ccc(-c2csc3ncnc(N4CCc5ccccc5C4)c23)cc1	none
O=C(Nc1cc(S(=O)(=O)N2CCOCC2)ccc1Cl)c1cc([N+](=O)[O-])ccc1Cl	HIF-2a inh 61.6, TWEAK-Fn14 inh 77.5, Peg3 prom inh-1 108.9 | Peg3 prom inh-2 84.2 | HIF-2a conf 49.7 | HIF-1a counter inactive
COc1ccc(C(=O)Nc2ccc(C)cn2)c(OC)c1	HIF-2a inh 62.5, TWEAK-Fn14 inh 102.4, TRPM1 prom inh 75.0, Peg3 prom inh-1 74.3, TROY signal inh 75.9, LMP1 NFkB inh 75.0 | Peg3 prom inh-2 52.4 | HIF-2a conf 76.1 | HIF-1a counter 84.8
CC1CCN(c2ccc(-c3cccc(NC(=O)C(F)(F)F)c3)nn2)CC1	HIF-2a inh 88.1, TWEAK-Fn14 inh 100.9, Peg3 prom inh-1 85.9, TROY signal inh 83.0, LMP1 NFkB inh 80.1 | Peg3 prom inh-2 87.2 | HIF-2a conf 93.5 | HIF-1a counter 92.7
Cc1cc(C)c2nc(NNC(=O)c3ccc(S(=O)(=O)N4CCCC(C)C4)cc3)sc2c1 (stereo not drawn)	Peg3 prom inh-1 65.8 | Peg3 prom inh-2 74.9 | Mdm2-MdmX confirm 85.7

Assay outcomes deposited in PubChem by several laboratories.
